# Reference: PubChem BioAssay
# Calls of active or inactive are those of the source.
# Key:
# [1] = tested on: PRMT1 (protein arginine N-methyltransferase 1); experiment: PRMT1 binders on small-molecule microarrays, primary screen, biochemical, small-molecule microarray, 635 nm fluorescence (AID 1088); conditions: small-molecule microarray binding, higher = more signal;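 note: binding of Prmt1 protein to compounds spotted on small-molecule microarray slides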
# [2] = yeast growth modulation, basal conditions, primary screen, YJM789 clinical isolate, OD600, 24 h (AID 1089);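 note: growth of clinical yeast isolate S. cerevisiae YJM 789 seeded 1000 cells per well; test concentration not given here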; conditions: S. cerevisiae YJM789 growth, higher = more signal, called active from +8 up or from −8 down
# [3] = fission yeast growth modulation, primary screen, strain 972, OD600, 24 h, no modulator (AID 1090);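 note: basal condition with compound alone and no growth modifier present; test concentration not given here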; conditions: S. pombe 972 growth, higher = more signal, called active from +8 up or from −8 down
# [4] = S. cerevisiae growth modulation with rapamycin, primary screen, strain BY4716, OD600, 96 h (AID 1091); conditions: higher = more signal, called active from +8 up or from −8 down; note: test concentration not given here
# [5] = molecular target: Torsin-1A-interacting protein 2 (Homo sapiens) (UniProt Q8NFQ8); experiment: LULL1 binders on small-molecule microarray, primary screen, cell lysate, human LULL1 lysate, 635/667 nm fluorescence (AID 1092); conditions: hLULL1 lysate binding, 635 nm fluorescence, higher = more signal;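 note: probe is lysate of COS7 cells overexpressing human LULL1; score merges per-feature 667 nm fluorescence with signal-to-noise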
# [6] = E. coli growth modulation, two-sided OD650, primary screen, E. coli filamentation project, strain DRC41, 24 h (AID 1093); conditions: OD650, 24 h, higher = more signal, called active from +8 up or from −8 down;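 note: MC1000 strain lacking acrAB efflux and sulA so SOS filamentation is blocked; test concentration not given here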
# [7] = small-molecule microarray binders of probe aLefty2, primary screen, biochemical, biotinylated probe, 635/667 nm fluorescence (AID 1094); conditions: higher = more signal;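 note: score merges spot fluorescence near 667 nm with spot signal-to-noise ratio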
# [8] = tested on: Noggin (protein binding on small-molecule microarray); experiment: Noggin binders on small-molecule microarray, primary screen, biochemical, 635/667 nm fluorescence (AID 1095); conditions: 635 nm fluorescence, higher = more signal;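 note: score merges 667 nm feature fluorescence with signal to noise over triplicate slides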
# [9] = molecular target: Neurogenic locus notch homolog protein 3 (Homo sapiens) (UniProt Q9UM47); experiment: NOTCH3 binders on small-molecule microarray, primary screen, biochemical, 635/667 nm fluorescence (AID 1096); conditions: NOTCH3 binding, 635 nm fluorescence, higher = more signal
# [10] = small-molecule microarray binders of probe aEGFR, primary screen, biochemical, biotinylated probe, 635/667 nm fluorescence (AID 1097); conditions: higher = more signal;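 note: probe is a biotinylated anti-EGFR antibody binding compounds printed on slides; score combines fluorescence near 667 nm and signal to noise of each spot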
# Sequence of Torsin-1A-interacting protein 2 (Homo sapiens) (Q8NFQ8 whole entry, looked up): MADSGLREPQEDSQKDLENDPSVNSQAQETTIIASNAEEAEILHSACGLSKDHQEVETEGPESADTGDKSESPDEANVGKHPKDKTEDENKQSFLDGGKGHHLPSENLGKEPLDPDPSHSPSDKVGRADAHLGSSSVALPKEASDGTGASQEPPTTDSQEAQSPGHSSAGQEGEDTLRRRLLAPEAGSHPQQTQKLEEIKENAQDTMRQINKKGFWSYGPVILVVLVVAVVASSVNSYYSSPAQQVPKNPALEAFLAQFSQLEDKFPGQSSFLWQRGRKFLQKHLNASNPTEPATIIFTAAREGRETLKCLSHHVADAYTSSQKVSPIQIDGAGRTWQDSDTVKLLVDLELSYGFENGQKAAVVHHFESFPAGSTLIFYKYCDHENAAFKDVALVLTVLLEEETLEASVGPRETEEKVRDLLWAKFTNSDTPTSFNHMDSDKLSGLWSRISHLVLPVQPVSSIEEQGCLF
# Sequence of Neurogenic locus notch homolog protein 3 (Homo sapiens) (Q9UM47 whole entry, looked up): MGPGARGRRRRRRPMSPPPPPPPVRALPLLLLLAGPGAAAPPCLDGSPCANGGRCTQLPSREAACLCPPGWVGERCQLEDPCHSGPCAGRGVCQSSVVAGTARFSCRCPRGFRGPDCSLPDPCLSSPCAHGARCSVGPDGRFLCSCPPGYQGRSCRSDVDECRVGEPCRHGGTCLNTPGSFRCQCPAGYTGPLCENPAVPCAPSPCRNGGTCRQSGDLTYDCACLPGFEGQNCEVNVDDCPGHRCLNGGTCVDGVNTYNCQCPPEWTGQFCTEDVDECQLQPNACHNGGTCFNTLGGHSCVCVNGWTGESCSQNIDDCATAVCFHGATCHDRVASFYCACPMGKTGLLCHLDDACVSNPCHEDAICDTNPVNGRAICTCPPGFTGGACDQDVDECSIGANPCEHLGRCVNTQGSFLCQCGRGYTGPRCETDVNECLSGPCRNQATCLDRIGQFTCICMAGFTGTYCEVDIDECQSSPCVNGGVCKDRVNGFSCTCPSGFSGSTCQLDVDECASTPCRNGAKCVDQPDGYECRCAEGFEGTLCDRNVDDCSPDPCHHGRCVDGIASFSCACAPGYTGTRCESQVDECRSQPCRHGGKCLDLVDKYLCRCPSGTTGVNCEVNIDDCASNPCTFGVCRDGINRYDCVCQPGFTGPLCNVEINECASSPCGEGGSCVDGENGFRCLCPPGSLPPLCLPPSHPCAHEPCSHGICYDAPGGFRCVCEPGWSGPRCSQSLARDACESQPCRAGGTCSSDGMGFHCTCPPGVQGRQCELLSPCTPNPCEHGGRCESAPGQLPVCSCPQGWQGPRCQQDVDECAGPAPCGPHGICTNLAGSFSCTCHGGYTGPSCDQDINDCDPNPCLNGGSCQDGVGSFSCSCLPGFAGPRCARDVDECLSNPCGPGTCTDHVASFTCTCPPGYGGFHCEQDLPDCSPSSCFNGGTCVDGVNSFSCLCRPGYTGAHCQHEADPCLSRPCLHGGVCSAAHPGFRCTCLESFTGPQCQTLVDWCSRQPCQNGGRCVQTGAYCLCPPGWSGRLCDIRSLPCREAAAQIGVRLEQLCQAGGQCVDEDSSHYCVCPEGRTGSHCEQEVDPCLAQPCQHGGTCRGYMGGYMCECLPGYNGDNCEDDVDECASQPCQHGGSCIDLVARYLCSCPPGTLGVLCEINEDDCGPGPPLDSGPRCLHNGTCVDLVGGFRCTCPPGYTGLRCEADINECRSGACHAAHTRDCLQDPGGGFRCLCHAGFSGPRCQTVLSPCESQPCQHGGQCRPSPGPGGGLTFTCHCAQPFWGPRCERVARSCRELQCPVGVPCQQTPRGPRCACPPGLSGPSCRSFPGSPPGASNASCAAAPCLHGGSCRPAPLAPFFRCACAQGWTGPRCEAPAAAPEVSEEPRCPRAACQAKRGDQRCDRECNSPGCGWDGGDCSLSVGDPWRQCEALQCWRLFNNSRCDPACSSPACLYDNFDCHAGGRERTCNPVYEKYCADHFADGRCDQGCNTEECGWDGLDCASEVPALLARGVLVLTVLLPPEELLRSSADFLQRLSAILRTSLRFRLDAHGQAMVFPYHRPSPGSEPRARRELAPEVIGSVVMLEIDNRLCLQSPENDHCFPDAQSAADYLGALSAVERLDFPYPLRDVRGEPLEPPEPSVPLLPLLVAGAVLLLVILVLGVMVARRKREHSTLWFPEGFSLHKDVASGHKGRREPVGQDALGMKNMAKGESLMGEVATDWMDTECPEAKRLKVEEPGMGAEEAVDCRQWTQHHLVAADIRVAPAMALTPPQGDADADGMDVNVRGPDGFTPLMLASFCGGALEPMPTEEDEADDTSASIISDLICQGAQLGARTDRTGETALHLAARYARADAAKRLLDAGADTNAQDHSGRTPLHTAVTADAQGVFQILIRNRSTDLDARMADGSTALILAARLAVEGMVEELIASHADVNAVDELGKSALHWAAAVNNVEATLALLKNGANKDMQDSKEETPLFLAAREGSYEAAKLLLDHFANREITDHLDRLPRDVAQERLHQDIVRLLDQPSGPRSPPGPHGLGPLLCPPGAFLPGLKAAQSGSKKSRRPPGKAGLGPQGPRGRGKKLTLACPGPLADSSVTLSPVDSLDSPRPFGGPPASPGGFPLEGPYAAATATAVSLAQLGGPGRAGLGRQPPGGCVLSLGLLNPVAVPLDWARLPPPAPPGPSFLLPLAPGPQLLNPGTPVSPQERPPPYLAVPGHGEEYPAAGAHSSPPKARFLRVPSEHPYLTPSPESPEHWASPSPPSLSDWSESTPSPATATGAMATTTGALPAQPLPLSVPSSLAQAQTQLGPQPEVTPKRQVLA
Compound,composite z-score [1],z-score [2],z-score [3],z-score [4],composite z-score [5],z-score [6],composite z-score [7],composite z-score [8],composite z-score [9],composite z-score [10]
C=C(CCCC)C(=O)CC[C@H](OC(=O)c1ccccc1-c1ccccc1C(=O)O)c1cccc(OCCO)c1,0.317,-0.0349 (inactive),-0.386 (inactive),-0.678 (inactive),1,0.171 (inactive),-0.186,0.135,-0.186,-0.221
C=CC[C@]1(C(=O)NCCN2CCOCC2)N=C(c2ccc(OCCCO)cc2)O[C@H]1c1ccccc1,1.17,-1.24 (inactive),-0.577 (inactive),-1.15 (inactive),2.65,0.0059 (inactive),0.0365,0.816,-0.398,0.174
C[C@]1(C(=O)NCC(F)(F)F)c2ccccc2C(=O)N(Cc2cc(C(F)(F)F)cc(C(F)(F)F)c2)[C@H]1c1ccc(CO)cc1,0.594,0.182 (inactive),-0.0136 (inactive),-0.0066 (inactive),1.35,1.07 (inactive),-0.114,-0.736,-0.802,-0.11
COCCOC(=O)N1C(=O)[C@@]2(c3cc(C#CCCO)ccc31)[C@H](C(=O)N1CCN(c3ncccn3)CC1)[C@H]1C(=O)O[C@H](c3ccccc3)[C@H](c3ccccc3)N1[C@@H]2c1ccc(OCCO)cc1,1.53,2.26 (inactive),1.9 (inactive),5.64 (inactive),3.11,-0.466 (inactive),-0.025,0.86,1.05,0.0193
CCOC(=O)C[C@H]1[C@H](OC(=O)c2ccc(-c3ccccc3)cc2)[C@@H](NC(=O)C2CCCCC2)c2cc(OCCCO)ccc2N1C(=O)Cc1ccc(OC)cc1,0.405,-0.253 (inactive),-0.0766 (inactive),0.214 (inactive),0.852,-0.884 (inactive),-0.141,-0.141,0.375,-0.114
CCCC=C(CCC)[C@@H](NC(=O)c1ccc(C(=O)OC)cc1)c1ccc(C(=O)OC)cc1,0.0599,0.57 (inactive),0.311 (inactive),0.182 (inactive),2.85,-1.29 (inactive),0.177,0.294,0.251,0.0173
COc1cccc(C)c1NC(=O)O[C@H]1[C@H](OC(=O)Nc2ccc3c(c2)OCO3)[C@H](OC(=O)Nc2ccc3c(c2)OCO3)[C@@H](OC)O[C@@H]1CO,1.55,1.5 (inactive),0.718 (inactive),4.29 (inactive),3.19,0.358 (inactive),0.107,0.701,1.04,-0.0192
C#CCN(C(=O)OC(C)(C)C)[C@H](CO)c1ccccc1,0.738,-0.365 (inactive),-2.99 (inactive),0.368 (inactive),0.444,-0.223 (inactive),-0.235,0.582,0.524,-0.198
COc1cccc(C)c1NC(=O)O[C@H]1[C@H](OC(=O)Nc2ccccc2-c2ccccc2)[C@@H](OC(=O)Nc2ccccc2-c2ccccc2)[C@@H](OC)O[C@@H]1CO,1.53,3.84 (inactive),2.59 (inactive),3.5 (inactive),3.54,-0.692 (inactive),0.0426,1.36,0.542,0.0059
C=CCN1C(=O)[C@]2(O[C@H](CCO)[C@@H]([Si](C)(C)c3ccc(OC)cc3)[C@@H]2C)c2cc(N3C(=O)c4ccccc4Oc4ccccc43)ccc21,1.41,0.922 (inactive),0.729 (inactive),35.6 (active),2.13,0.77 (inactive),-0.0658,0.458,0.803,-0.115
O=C1OCC=C[C@H]2OC34C=CCN(Cn5nnc6ccccc65)C(=O)[C@H]3N(CCO)C(=O)[C@@H]4[C@@H]12 (stereo not given in full),0.551,0.936 (inactive),0.159 (inactive),0.294 (inactive),2.55,-0.55 (inactive),-0.0368,-1.88,-0.481,-0.171
C=CCNC(=O)[C@H]1[C@@H]2C(=O)O[C@@H](c3ccccc3)[C@@H](c3ccccc3)N2[C@@H](c2ccc(OCCO)cc2)[C@]12C(=O)Nc1ccc(C#Cc3ccc(OC)cc3)cc12,1.56,3.23 (inactive),2.1 (inactive),5.57 (inactive),2.75,0.741 (inactive),0.326,1.27,1.11,0.166
N#Cc1ccc(NN2C(C(O)c3ccc(B(O)O)cc3)C=CC3CN(c4ccccc4)C(=O)C32)cc1 (stereo not given),-0.188,0.587 (inactive),0.896 (inactive),1.88 (inactive),0.847,1.28 (inactive),-0.0576,-0.345,0.0787,-0.0828
COc1ccc([Si](C)(C)[C@H]2[C@H](CC(=O)N(CCO)Cc3ccccc3)O[C@@]3(C(=O)N(Cc4ccc(N5C(=O)c6cccc7cccc5c67)cc4)c4ccccc43)[C@@H]2C)cc1,1.48,0.614 (inactive),0.685 (inactive),2.87 (inactive),2.15,0.222 (inactive),0.748,1.36,1.12,0.0059
COC(=O)[C@@]1(Cc2ccccc2)[C@H]2c3cc(C(=O)N(C)C)n(Cc4ccc(Cl)c(C(F)(F)F)c4)c3C[C@H]2CN1C(=O)c1ccccc1,0.813,1.01 (inactive),1.45 (inactive),3.56 (inactive),2.74,-1.12 (inactive),0.146,1.59,1.01,0.0926
COc1ccc(C(=O)Nc2cccc(CN3C(=O)[C@]4(O[C@H](CC(=O)N(CCO)Cc5ccccc5)[C@@H]([Si](C)(C)c5ccc(OC)cc5)[C@@H]4C)c4ccccc43)c2)cc1,1.05,1.22 (inactive),0.706 (inactive),3.65 (inactive),1.69,0.854 (inactive),0.0553,0.701,0.255,-0.0251
C=CCNC(=O)[C@@H]1[C@H]2C(=O)O[C@H](c3ccccc3)[C@H](c3ccccc3)N2[C@H](c2ccc(OCCO)cc2)[C@@]12C(=O)Nc1ccc(C#CCNC(N)=O)cc12,0.872,0.696 (inactive),-0.279 (inactive),1.92 (inactive),1.8,0.0528 (inactive),-0.0368,0.216,0.266,-0.182
C=CCNC(=O)[C@H]1[C@@H]2C(=O)O[C@@H](c3ccccc3)[C@@H](c3ccccc3)N2[C@@H](c2ccc(O)cc2)[C@]12C(=O)Nc1ccccc12,1.05,1.14 (inactive),0.118 (inactive),1.37 (inactive),2.75,1.68 (inactive),-0.193,-0.0122,-0.537,-0.177
COC(=O)C[C@H]1O[C@]2(C(=O)N(C)c3ccccc32)[C@@H](C)[C@@H]1[Si](C)(C)c1ccccc1,1.17,-4.03 (inactive),-5.37 (inactive),-2.45 (inactive),0.687,0.23 (inactive),0.0718,1.23,1.08,-0.0675
CC(C)(C)OC(=O)CC[C@]1(C(=O)N2CCOCC2)COC(c2ccc(OCCCO)cc2)=N1,0.786,1.04 (inactive),0.487 (inactive),0.911 (inactive),3.6,1.66 (inactive),0.0665,-0.778,-0.526,0.94
CCCCC(=C=CC[C@@H](O)c1ccccc1OCCO)C[C@@H](O)c1ccccn1,1.35,0.0466 (inactive),-0.314 (inactive),-1.14 (inactive),2.3,0.0399 (inactive),-0.119,0.191,0.311,-0.0238
CN1C(=O)C2CC=C(C3=CCO[C@@H]3[C@H]3CCCN3S(=O)(=O)c3ccccc3[N+](=O)[O-])CC2C1=O (stereo not given in full),0.0659,-0.0649 (inactive),-0.706 (inactive),-0.0153 (inactive),0.283,-0.66 (inactive),-0.203,-0.194,0.01,-0.171
